Among the test systems are NCI-H23 lung; NCI-H226 lung; NCI-H322M lung; HOP-62 NSCLC; NCI-H460 lung; HOP-92 NSCLC; NCI-H522 lung; A549/ATCC NSCLC; 786-0 renal; COLO 205 colon.
Holding throughout (assay): NCI-60 one-dose screen, 48 h (100 = growth as untreated, 0 = no growth, -100 = all killed)
Settings in all cases: 10 µM unless noted

The structures appear in SMILES notation. The panel holds about 83,000 compounds, 20% with a hit somewhere; the sample as a whole holds those more often.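 Testing used 96-well plates and a 48-hour single-concentration exposure. Example: -40 means 40% of the starting cells died.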 A number with no mark means an inactive call. Calls of active or inactive are those of the source. Rule for the calls: active = growth percent below 10; inactive = the rest.

On to `CC1(O)CCC(Nc2cc(-c3ccc(C(F)(F)F)cc3)c(C#N)c3nc4ccccc4n23)CC1` (stereo not given), for which the growth with NCI-H23 lung was 81.9%; with NCI-H226 lung it was 71%; with NCI-H322M lung, 89.9%; with HOP-62 NSCLC, 64.7%; in the assay with NCI-H460 lung, 68.7%; in the assay on HOP-92 NSCLC it was 52.5%. Further, the growth is 63.2% with NCI-H522 lung, 56% in the assay on A549/ATCC NSCLC, 70.7% with 786-0 renal and 61% in the assay with COLO 205 colon.

Turning to `CNC(=O)c1ccc(Nc2ncc(C(F)(F)F)c(NCc3nccnc3N(C)S(C)(=O)=O)n2)cc1`, the growth in the assay on NCI-H23 lung is -16.8% (active); with NCI-H226 lung, 2.77% (active); in the assay with NCI-H322M lung, 1.99% (active); in the assay with HOP-62 NSCLC, -23.5% (active); in the assay with NCI-H460 lung, 0.647% (active); with HOP-92 NSCLC it was -13.6% (active). For the same molecule, the growth is -25.2% (active) with NCI-H522 lung, -14.4% (active) in the assay with A549/ATCC NSCLC, 8.71% (active) in the assay with 786-0 renal and -66.2% (active) with COLO 205 colon.

Turning to `COc1cc2ncnc(Nc3cccc(Cl)c3F)c2cc1OC(=O)N1CCN(C)C[C@H]1C`, the growth in the assay on NCI-H23 lung was 92%; in the assay with NCI-H226 lung, 75.7%; in the assay with NCI-H322M lung, 10.5%; with HOP-62 NSCLC it was 61.8%; in the assay with NCI-H460 lung, 90.2%; in the assay with HOP-92 NSCLC, 51.9%. In addition, the growth in the assay on NCI-H522 lung was 16.2%; in the assay on A549/ATCC NSCLC, 40.8%; in the assay on 786-0 renal, 75.6%; in the assay on COLO 205 colon, 79.5%.

For `Cn1cc(-c2cnn3c(N)c(Br)c([C@@H]4CCCNC4)nc23)cn1`, the growth in the assay with NCI-H23 lung was 39.6%; in the assay with NCI-H226 lung, 60%; in the assay with NCI-H322M lung it was 48.2%; in the assay on HOP-62 NSCLC it was 28.8%; with NCI-H460 lung it was 35%; with HOP-92 NSCLC, 54.6%. Also, the growth is 28.4% in the assay with NCI-H522 lung, 41.5% in the assay with A549/ATCC NSCLC, 37% with 786-0 renal and 14.3% with COLO 205 colon.

For the molecule `CC/C(=C(/c1ccc(Cl)cc1)c1ccc(OCCN2CCCCC2)cc1)c1ccc(Cl)cc1`, the growth is 61.9% in the assay on NCI-H23 lung; 84.5% in the assay with NCI-H226 lung; 93.1% with NCI-H322M lung; 86.8% with HOP-62 NSCLC; 79.7% with NCI-H460 lung; 85.2% with HOP-92 NSCLC. In addition, the growth was 65.3% with NCI-H522 lung, 73% in the assay with A549/ATCC NSCLC, 76.7% with 786-0 renal and 70.4% in the assay with COLO 205 colon.

With `CC(C)NC[C@@H](C(=O)N1CCN(c2ncnc3c2[C@H](C)C[C@H]3O)CC1)c1ccc(Cl)cc1`, the growth in the assay on NCI-H23 lung is 58.7%; in the assay with NCI-H226 lung, 56.2%; with NCI-H322M lung, 55.6%; in the assay with HOP-62 NSCLC, 54%; in the assay on NCI-H460 lung it was 29.3%; in the assay on HOP-92 NSCLC, 2.39% (active). Also, the growth is 53% with NCI-H522 lung, 38% in the assay with A549/ATCC NSCLC, 4.37% (active) in the assay on 786-0 renal and 20.2% with COLO 205 colon.

With `Cc1cc(C(=O)Nc2cc(Oc3ccc4nc(NC(=O)C5CC5)cn4n3)ccc2C)n(C)n1`, the growth in the assay with NCI-H23 lung is 24.7%; in the assay on NCI-H226 lung, 43.3%; in the assay on NCI-H322M lung it was 15.8%; in the assay on HOP-62 NSCLC it was 14.4%; with NCI-H460 lung, 18.9%; in the assay on HOP-92 NSCLC it was -25.6% (active). The growth was 14.1% with NCI-H522 lung, 11% in the assay on A549/ATCC NSCLC, 51.9% in the assay on 786-0 renal and -27.2% (active) with COLO 205 colon.

Consider `CCc1cc2c(c3ccc(C(=O)CBr)cc13)CCCC2`, for which the growth was 89.1% in the assay on NCI-H23 lung; 92.2% in the assay on NCI-H226 lung; 77.5% with NCI-H322M lung; 91.6% with HOP-62 NSCLC; 109% with NCI-H460 lung; 109% in the assay on HOP-92 NSCLC. For the same molecule, the growth was 88.3% in the assay on NCI-H522 lung, 93% in the assay with A549/ATCC NSCLC, 99.7% in the assay with 786-0 renal and 102% in the assay with COLO 205 colon.

In the case of `Cc1sc2c(c1C)c(=O)nc1c(-c3nc(-c4ccccc4)cs3)n[nH]n12`, the growth with NCI-H23 lung is 91.9%; with NCI-H226 lung, 89.9%; in the assay with NCI-H322M lung, 101%; in the assay with HOP-62 NSCLC it was 92.4%; in the assay with NCI-H460 lung it was 96.2%; with HOP-92 NSCLC, 98.5%. Besides, the growth with NCI-H522 lung was 94.3%; in the assay with A549/ATCC NSCLC, 93%; in the assay on 786-0 renal it was 103%; in the assay with COLO 205 colon, 102%.

Turning to `Cc1cccc(Cl)c1NC(=O)c1cnc(Nc2cc(N3CCOCC3)cc(N3CCOCC3)c2)s1`, the growth in the assay with NCI-H23 lung is 73.8%; with NCI-H226 lung, 68.6%; in the assay on NCI-H322M lung, -10.4% (active); in the assay with HOP-62 NSCLC, 4.81% (active); with NCI-H460 lung, 51.2%; in the assay with HOP-92 NSCLC, -42.1% (active). Further, the growth in the assay on NCI-H522 lung was -9.13% (active); with A549/ATCC NSCLC, 10.7%; with 786-0 renal it was 17.1%; in the assay with COLO 205 colon, -4.18% (active).

As to `CN1CCN(c2ccc(OC(F)(F)F)c(Nc3ncc4c(n3)-c3c(c(C(N)=O)nn3CCO)CC4)c2)CC1`, the growth with NCI-H23 lung was 26%; in the assay with NCI-H226 lung, 57.8%; in the assay with NCI-H322M lung, 58.1%; with HOP-62 NSCLC, 5.17% (active); with NCI-H460 lung, 5.8% (active); with HOP-92 NSCLC, 25.8%. Also, the growth in the assay on NCI-H522 lung was -22% (active); with A549/ATCC NSCLC, 9.12% (active); in the assay with 786-0 renal it was 17%; in the assay on COLO 205 colon it was -15.4% (active).

For `C[C@@H]1COCCN1c1cc(C2([S@](C)(=N)=O)CC2)nc(-c2ccnc3[nH]ccc23)n1`, the growth is -1.16% (active) in the assay with NCI-H23 lung; 39.5% with NCI-H226 lung; 3.93% (active) in the assay with NCI-H322M lung; 8.86% (active) with HOP-62 NSCLC; 9.37% (active) in the assay with NCI-H460 lung; 23% in the assay on HOP-92 NSCLC. The growth with NCI-H522 lung is 30.9%; with A549/ATCC NSCLC, 8.97% (active); in the assay with 786-0 renal it was 2.08% (active); in the assay on COLO 205 colon, 42.3%.

As for `CN1CC[C@H](c2c(O)cc(O)c3c(=O)cc(-c4ccccc4Cl)oc23)[C@H](O)C1`, the growth was -17.3% (active) in the assay with NCI-H23 lung; 3.69% (active) with NCI-H226 lung; -5.32% (active) with NCI-H322M lung; -17.2% (active) in the assay on HOP-62 NSCLC; 3.22% (active) with NCI-H460 lung; -6.87% (active) with HOP-92 NSCLC. Also, the growth was -23.9% (active) with NCI-H522 lung, 5.9% (active) in the assay on A549/ATCC NSCLC, 7.41% (active) with 786-0 renal and -55% (active) with COLO 205 colon.

(Values after PubChem BioAssay (NCI).)
